Records with an inconclusive call do not appear. Activity calls are given as the source filed them. Calls follow the shape of the dose curve; as a rule, active = well fitted curve in the direction sought with a large enough effect in the repeat runs; inconclusive = weak or mixed curves; inactive = no such curve, though single readings can be large; an effect the other way counts as inactive or inconclusive.
Assays:
[1] = qHTS RealTime-Glo MT Cell Viability Assay in HepG2 cells - 40 hour (AID 1224870); also: nearly all actives have a fitted effect of over 50% in size
Outline: (§1)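 Real-time viability: cells seeded at 600 per well together with NanoLuc and cell-permeant prosubstrate, compounds added after 5 h incubation. Luminescence tracked at 0, 8, 16, 24, 32 and 40 h of exposure.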

[2] = A CellTox Green Cytotoxicity Assay to monitor cytotoxicity in HEK293 cells - 40 hour (AID 1224871); also: nearly all actives have a fitted effect of over 45% in size
Outline: (§2)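 Nonlytic real-time cytotoxicity: HEK293 + CellTox Green reagent plated, 5 h preincubation, pintool compound addition (23 nL in DMSO), 37 C for 40 h, fluorescence measured at successive time points.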

[3] = qHTS RealTime-Glo MT Cell Viability Assay in HepG2 cells - 8 hour (AID 1224873); also: nearly all actives have a fitted effect of over 55% in size
Outline: as §1

[4] = qHTS RealTime-Glo MT Cell Viability Assay in HEK293 cells - 40 hour (AID 1224874); settings: RealTime-Glo luminescence; max response: stronger effect = lower value; also: nearly all actives have a fitted effect of over 50% in size
Outline: (§3)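 Cells were seeded together with NanoLuc luciferase and a prosubstrate that viable cells reduce to a luciferase substrate. After a 5 h incubation at 37 C/5% CO2, compounds were added and luminescence was measured repeatedly during 40 h of treatment.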

[5] = A CellTox Green Cytotoxicity Assay to monitor cytotoxicity in HEK293 cells - 24 hour (AID 1224875); also: series mostly up to about 77 µM; nearly all actives have a fitted effect of over 45% in size
Outline: as §2

[6] = A CellTox Green Cytotoxicity Assay to monitor cytotoxicity in HepG2 cells - 16 hour (AID 1224876); also: nearly all actives have a fitted effect of over 45% in size
Outline: (§4)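 Read-out is fluorescence of a cyanine dye excluded from live cells that stains DNA of dead HepG2 cells, with signal proportional to cytotoxicity. Plates were read at 0, 8, 16, 24, 32 and 40 h after compound addition.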

[7] = qHTS RealTime-Glo MT Cell Viability Assay in HepG2 cells - 32 hour (AID 1224877); also: nearly all actives have a fitted effect of over 55% in size
Outline: (§5)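 Real-time, nonlytic viability: 600 HepG2 cells/well mixed with NanoLuc enzyme plus prosubstrate; 5 h settle, compound (DMSO) added by pintool; luminescence monitored over 40 h at 37 C.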

[8] = A CellTox Green Cytotoxicity Assay to monitor cytotoxicity in HepG2 cells - 40 hour (AID 1224879); also: nearly all actives have a fitted effect of over 40% in size
Outline: as §4

[9] = qHTS RealTime-Glo MT Cell Viability Assay in HEK293 cells - 0 hour (AID 1224880); also: top concentration of the series differs between compounds; nearly all actives have a fitted effect of over 45% in size
Outline: as §3

[10] = A CellTox Green Cytotoxicity Assay to monitor cytotoxicity in HEK293 cells - 32 hour (AID 1224881); also: nearly all actives have a fitted effect of over 40% in size
Outline: as §2

[11] = A CellTox Green Cytotoxicity Assay to monitor cytotoxicity in HepG2 cells - 0 hour (AID 1224882); also: nearly all actives have a fitted effect of over 35% in size
Outline: as §4

[12] = A CellTox Green Cytotoxicity Assay to monitor cytotoxicity in HepG2 cells - 32 hour (AID 1224883); also: nearly all actives have a fitted effect of over 50% in size
Outline: as §4

[13] = qHTS RealTime-Glo MT Cell Viability Assay in HepG2 cells - 16 hour (AID 1224885); also: nearly all actives have a fitted effect of over 50% in size
Outline: as §5

[14] = qHTS RealTime-Glo MT Cell Viability Assay in HEK293 cells - 24 hour (AID 1224886)
Outline: (§6)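 Cells + reagent dispensed (600 cells/well, HEK293) → 5 h at 37 C/5% CO2 → 23 nL compound in DMSO pinned → 40 h at 37 C → luminescence read at 0, 8, 16, 24, 32, 40 h.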

[15] = A CellTox Green Cytotoxicity Assay to monitor cytotoxicity in HEK293 cells - 16 hour (AID 1224888); also: nearly all actives have a fitted effect of over 35% in size
Outline: as §2

[16] = qHTS RealTime-Glo MT Cell Viability Assay in HepG2 cells - 0 hour (AID 1224889); also: nearly all actives have a fitted effect of over 50% in size
Outline: as §5

[17] = qHTS RealTime-Glo MT Cell Viability Assay in HEK293 cells - 16 hour (AID 1224872)
Outline: as §6

[18] = A CellTox Green Cytotoxicity Assay to monitor cytotoxicity in HepG2 cells - 24 hour (AID 1224878); also: nearly all actives have a fitted effect of over 45% in size
Outline: as §4

[19] = A CellTox Green Cytotoxicity Assay to monitor cytotoxicity in HEK293 cells - 8 hour (AID 1224884); also: nearly all actives have a fitted effect of over 35% in size
Outline: as §2

[20] = qHTS RealTime-Glo MT Cell Viability Assay in HEK293 cells - 8 hour (AID 1224887)
Outline: as §3
% is scaled to controls: 0 for no effect and ±100 for the full control effect.

SCCOCCOCCS
inactive: Potency [1] | Potency [2] | outcome [3] | max response [4] -3.19% | Potency [5] | Potency [6] | Potency [7] | Potency [8] | Potency [9] | Potency [10] | Potency [11] | Potency [12] | outcome [13] | Potency [14] | Potency [15] | Potency [16]

COc1ccc(CN(CCN(C)C)c2ncccn2)cc1
inactive: Potency [1] | Potency [17] | outcome [3] | max response [4] 4.01% | Potency [5] | Potency [6] | Potency [7] | Potency [18] | Potency [8] | Potency [9] | Potency [10] | Potency [11] | Potency [12] | Potency [19] | outcome [13] | Potency [14] | Potency [20] | Potency [16]

COC(=O)C(C)(C)C
inactive: Potency [1] | Potency [2] | max response [4] -22.6% | Potency [5] | Potency [6] | Potency [7] | Potency [18] | Potency [8] | Potency [9] | Potency [11] | Potency [12] | Potency [19] | outcome [13] | Potency [20] | Potency [15] | Potency [16]

C=CCCC
inactive: Potency [1] | Potency [17] | outcome [3] | max response [4] 18% | Potency [5] | Potency [6] | Potency [7] | Potency [18] | Potency [8] | Potency [9] | Potency [10] | Potency [11] | Potency [12] | Potency [19] | Potency [14] | Potency [20] | Potency [15] | Potency [16]

O=C(O)c1ccc(O)c(O)c1
inactive: Potency [1] | Potency [2] | Potency [17] | max response [4] -5.14% | Potency [5] | Potency [6] | Potency [7] | Potency [18] | Potency [9] | Potency [11] | Potency [12] | Potency [19] | outcome [13] | Potency [14] | Potency [20] | Potency [15] | Potency [16]

C[C@H](N)C(=O)N[C@@H](C)C(=O)NC1[C@H]2CN(c3nc4c(cc3F)c(=O)c(C(=O)O)cn4-c3ccc(F)cc3F)C[C@@H]12 (some centres undefined)
inactive: Potency [1] | Potency [17] | outcome [3] | max response [4] 0.749% | Potency [5] | Potency [6] | Potency [7] | Potency [18] | Potency [8] | Potency [9] | Potency [10] | Potency [11] | Potency [12] | Potency [19] | outcome [13] | Potency [14] | Potency [20] | Potency [15] | Potency [16]

O=C(O)c1ccccc1-n1cc(C(=O)O)c(=O)c2cc(Nc3c(F)cc(F)cc3Cl)c(Cl)cc21
inactive: Potency [1] | Potency [17] | outcome [3] | max response [4] 0.656% | Potency [5] | Potency [6] | Potency [7] | Potency [18] | Potency [8] | Potency [9] | Potency [10] | Potency [11] | Potency [12] | Potency [19] | outcome [13] | Potency [14] | Potency [20] | Potency [15] | Potency [16]

Nc1ccc(-c2ccc(F)cc2)cc1
inactive: Potency [1] | Potency [2] | outcome [3] | max response [4] -22.4% | Potency [5] | Potency [6] | Potency [7] | Potency [8] | Potency [9] | Potency [10] | Potency [11] | Potency [12] | Potency [19] | Potency [14] | Potency [15] | Potency [16]

CCn1nc(Cc2ccccc2)cc1C1CCN(C[C@H]2C[C@H](N(C)[C@@H](C(=O)O)C(C)C)C[C@@H]2c2cccc(F)c2)CC1
inactive: Potency [1] | Potency [2] | Potency [5] | Potency [6] | Potency [7] | Potency [18] | Potency [9] | Potency [10] | Potency [11] | outcome [13] | Potency [15] | Potency [16]

CC(=O)Nc1ccn(C2COC(COC(=O)c3ccccc3)O2)c(=O)n1 (centres undefined)
inactive: Potency [1] | Potency [2] | Potency [17] | max response [4] 3.96% | Potency [5] | Potency [6] | Potency [7] | Potency [18] | Potency [9] | Potency [11] | Potency [12] | Potency [19] | Potency [14] | Potency [20] | Potency [15] | Potency [16]

CCN(CCCCOC(=O)c1ccc(OC)c(OC)c1)C(C)Cc1ccc(OC)cc1 (centres undefined)
inactive: Potency [1] | Potency [2] | outcome [3] | Potency [5] | Potency [6] | Potency [7] | Potency [9] | Potency [11] | Potency [19] | outcome [13] | Potency [15] | Potency [16]

FC1(F)C(F)(F)C(F)(F)C2(F)C(F)(C1(F)F)C(F)(F)C(F)(F)C1(F)C(F)(F)C(F)(F)C(F)(F)C(F)(F)C12F (centres undefined)
inactive: Potency [1] | Potency [2] | Potency [17] | max response [4] 0.279% | Potency [5] | Potency [6] | Potency [7] | Potency [18] | Potency [9] | Potency [10] | Potency [11] | Potency [12] | outcome [13] | Potency [14] | Potency [20] | Potency [15] | Potency [16]

CC[C@H](NC(C)C)[C@H](O)c1ccc(O)c2[nH]c(=O)ccc12
inactive: Potency [2] | Potency [17] | outcome [3] | max response [4] 5.21% | Potency [5] | Potency [6] | Potency [7] | Potency [18] | Potency [8] | Potency [9] | Potency [10] | Potency [11] | Potency [12] | Potency [19] | outcome [13] | Potency [14] | Potency [20] | Potency [15] | Potency [16]

CCCC1CCOC(C)S1 (centres undefined)
inactive: Potency [1] | Potency [17] | outcome [3] | max response [4] 4.04% | Potency [5] | Potency [6] | Potency [7] | Potency [8] | Potency [9] | Potency [10] | Potency [11] | Potency [12] | outcome [13] | Potency [14] | Potency [20] | Potency [15] | Potency [16]

Cc1cc(C)n(CO)n1
inactive: Potency [1] | Potency [17] | outcome [3] | max response [4] 1.2% | Potency [5] | Potency [6] | Potency [7] | Potency [8] | Potency [9] | Potency [10] | Potency [11] | Potency [12] | outcome [13] | Potency [14] | Potency [20] | Potency [15] | Potency [16]

From PubChem BioAssay (Tox21)
